The source of these data is PubChem BioAssay.

Active and inactive are the calls of the source.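 How the source made its calls, unless noted: active means Her2 level under about 52% in both replicate screens, with viability over 70% of control (limit read from the data); inconclusive means Her2 under the limit in one screen only, or viability under 70%; inactive means Her2 level above the set limit.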

Experiment [1] can be described thus: Her2 expression decrease, cell viability multiplex – SKBR3 breast tumor cells, AlphaScreen, ATP viability, primary screen (AID 461).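 On Her2 level: lower value means less Her2 protein in the cells.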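 On viability: percent of carrier control wells set as 100% viability.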 To be noted: SKBR3 Her2 protein level, 18-24 h, measured here: SKBR3 viability, ATP luminescence, at 10 µM. In general terms: Alpha assays give light when donor and acceptor beads are brought close together.
The target in experiment [2] is Receptor tyrosine-protein kinase erbB-2 (Homo sapiens) (UniProt P04626). Described as above. The following applies: 18-24 h, at 10 µM, stronger effect = lower value.
Experiment [3] is described as follows: reduced viability of SK-BR-3 breast cancer cells – cell-based, 24 h, human, pilot screen (AID 572;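 active means viability at or below 10% of carrier control in both of two separate runs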;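 further: compound exposure lasted between 18 and 24 h rather than exactly 24 h; 100% = carrier-treated control wells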). The following applies: SK-BR-3 viability, CellTiter-Glo luminescence, at 10 µM, stronger effect = lower value. A general note: ATP-based viability assays read luminescence as a measure of living cells.
A short description of experiment [4]: H69AR cell proliferation blockers – human, duplicate replicates, primary screen (AID 580;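 active means viability at or under a set limit in both replicates, limit being median viability minus 3 SD, cut at about 48% in these data, passing the limit was not always enough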;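 further: 100% = mean luminescence of untreated wells and 0% = no signal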). To be noted: H69AR lung tumor cells viability, ATP luminescence, 72 h; at 10 µM; stronger effect = lower value.
The nature of experiment [5]: MRP1 drug-resistance reversers in H69AR cells – cell-based, doxorubicin co-treatment, pilot screen (AID 601;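 active means viability loss from added drug above about 55%, and viability with drug at most 40%, in both replicates, limit read from the data, passing the limit was not always enough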). The following applies: CellTiter-Glo, 72 h, at 10 µM; for differential viability (reversal): stronger effect = higher value.
The nature of experiment [6]: yeast transport mutant growth inhibition pilot in 384-well plates, post-Golgi transport modulator project (AID 636; in the data active means inhibition above about 31%). To be noted: absorbance 615 nm, about 18 h, stronger effect = higher value.
Experiment [7] is described as follows: growth suppression of yeast trafficking mutant, preliminary HTS, modulators of trafficking downstream of Golgi apparatus project, 1536-format plate, OD 615 nm (AID 637; in the data active means inhibition above about 30%). To be noted: yeast transport mutant growth, absorbance 615 nm, 18 h; stronger effect = higher value.
The mark [8] stands for this setting: H69AR cells + 2 uM doxorubicin, measured here: viability with 2 uM doxorubicin, stronger effect = lower value.
Where [9] appears, read: H69AR cells, compound alone cytotoxicity.

Sequence of Receptor tyrosine-protein kinase erbB-2 (Homo sapiens) (P04626 whole entry, looked up): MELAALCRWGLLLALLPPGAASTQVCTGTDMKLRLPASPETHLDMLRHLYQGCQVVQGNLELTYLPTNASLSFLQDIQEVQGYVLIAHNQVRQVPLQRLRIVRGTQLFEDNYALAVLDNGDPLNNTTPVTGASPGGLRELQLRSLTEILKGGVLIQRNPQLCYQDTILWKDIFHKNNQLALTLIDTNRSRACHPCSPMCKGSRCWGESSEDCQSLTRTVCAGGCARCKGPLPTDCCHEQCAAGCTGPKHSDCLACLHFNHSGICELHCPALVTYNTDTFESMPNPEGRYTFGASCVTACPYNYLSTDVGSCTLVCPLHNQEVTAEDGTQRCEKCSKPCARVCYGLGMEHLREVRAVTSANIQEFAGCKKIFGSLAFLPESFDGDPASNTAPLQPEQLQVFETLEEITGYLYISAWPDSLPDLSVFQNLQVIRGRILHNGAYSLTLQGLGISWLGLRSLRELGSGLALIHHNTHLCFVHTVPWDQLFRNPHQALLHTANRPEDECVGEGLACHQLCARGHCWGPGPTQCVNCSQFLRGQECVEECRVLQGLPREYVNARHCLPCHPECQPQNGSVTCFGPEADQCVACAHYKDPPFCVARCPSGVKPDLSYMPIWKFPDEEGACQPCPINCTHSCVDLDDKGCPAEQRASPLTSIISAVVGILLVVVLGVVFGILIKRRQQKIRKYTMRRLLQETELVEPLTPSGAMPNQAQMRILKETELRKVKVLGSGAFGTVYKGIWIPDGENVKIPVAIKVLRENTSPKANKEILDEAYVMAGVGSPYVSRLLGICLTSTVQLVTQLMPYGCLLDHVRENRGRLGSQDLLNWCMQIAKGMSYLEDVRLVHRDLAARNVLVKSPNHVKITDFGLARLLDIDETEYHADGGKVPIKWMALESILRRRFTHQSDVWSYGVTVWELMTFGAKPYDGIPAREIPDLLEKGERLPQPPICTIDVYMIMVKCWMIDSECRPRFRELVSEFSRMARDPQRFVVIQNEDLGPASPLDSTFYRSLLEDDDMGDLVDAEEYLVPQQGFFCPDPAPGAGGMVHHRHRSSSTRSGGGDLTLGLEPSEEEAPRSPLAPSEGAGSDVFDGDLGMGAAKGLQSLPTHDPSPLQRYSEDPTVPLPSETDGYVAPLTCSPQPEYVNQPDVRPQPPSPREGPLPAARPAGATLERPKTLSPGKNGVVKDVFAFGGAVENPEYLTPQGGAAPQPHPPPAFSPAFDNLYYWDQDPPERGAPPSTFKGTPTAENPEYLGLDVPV

Consider `COC(=O)c1ccc2c(=O)n(Cc3ccco3)c(SCC(=O)Nc3ccc(C)c(Cl)c3)nc2c1`, for which the viability in experiment [1] was 77.5%; in experiment [3], 77.5% (inactive); in experiment [4] it was 8.06% (active); in experiment [5] (setting [8]), 10.3%; in experiment [5] (setting [9]), 8.06%. Moreover, the Her2 level in experiment [2] is 59.5% (inactive). Moreover, in experiment [5] (H69AR cells + 2 uM doxorubicin), the differential viability (reversal) was -2.23% (inactive). In addition, the inhibition in experiment [6] is -1.71% (inactive); in experiment [7] it was -2.7% (inactive).
As for `CCOC(=O)c1cnc(-n2nc(C)cc2C)nc1NC(C)c1ccccc1` (stereo not drawn), the viability is 153% in experiment [1]; 153% (inactive) in experiment [3]; 10.1% (active) in experiment [4]; 11.3% in experiment [5] (setting [8]); 10.1% in experiment [5] (setting [9]). Moreover, the Her2 level in experiment [2] was 65% (inactive). The differential viability (reversal) in experiment [5] (H69AR cells + 2 uM doxorubicin) is -1.17% (inactive). Further, the figures for the inhibition in experiment [6] and in experiment [7] were -3.16% (inactive) and 14.3% (inactive), respectively.
Turning to `c1ccc(CN2CCN(c3ncnc4c3[nH]c3ccccc34)CC2)cc1`, the viability in experiment [1] is 121%; in experiment [3] it was 121% (inactive); in experiment [4] it was 60.6% (inactive); in experiment [5] (setting [8]), 83.2%; in experiment [5] (setting [9]) it was 60.6%. For the same molecule, the Her2 level in experiment [2] is 47% (active). Besides, the differential viability (reversal) in experiment [5] (H69AR cells + 2 uM doxorubicin) was -22.6% (inactive). Also, the values for the inhibition in experiment [6] and in experiment [7] were -6% (inactive) and 2.1% (inactive), respectively.
For the molecule `COc1ccc(-c2n[nH]c(C)c2-c2ccc(Cl)cc2)c(O)c1OC`, the viability in experiment [1] is 83.5%; in experiment [3], 83.5% (inactive); in experiment [4], 23.2% (active); in experiment [5] (setting [8]) it was 33.8%; in experiment [5] (setting [9]), 23.2%. In addition, in experiment [2], the Her2 level was 109% (inactive). In experiment [5] (H69AR cells + 2 uM doxorubicin), the differential viability (reversal) is -10.6% (inactive). The inhibition is -0.92% (inactive) in experiment [6] and 4.26% (inactive) in experiment [7].
For `O=c1c2ccccc2nc(SCc2nnc(-c3ccccc3Br)o2)n1-c1ccccc1`, the viability in experiment [1] was 77%; in experiment [3], 77% (inactive); in experiment [4], 84.2% (inactive); in experiment [5] (setting [8]) it was 87.5%; in experiment [5] (setting [9]) it was 84.2%. The Her2 level in experiment [2] was 95.5% (inactive). In addition, the differential viability (reversal) in experiment [5] (H69AR cells + 2 uM doxorubicin) is -3.29% (inactive). Also, the values for the inhibition in experiment [6] and in experiment [7] were -0.27% (inactive) and 3.77% (inactive), respectively.
For `Cc1cccc(Nc2ncc3c(n2)CC(c2ccco2)CC3=O)c1` (stereo not drawn), the viability in experiment [1] was 81.5%; in experiment [3], 81.5% (inactive); in experiment [4], 75.5% (inactive); in experiment [5] (setting [8]) it was 77.9%; in experiment [5] (setting [9]), 75.5%. The Her2 level in experiment [2] is 83% (inactive). Also, in experiment [5] (H69AR cells + 2 uM doxorubicin), the differential viability (reversal) was -2.41% (inactive). Also, the values for the inhibition in experiment [6] and in experiment [7] were 0.26% (inactive) and 4.17% (inactive), respectively.
Consider `COc1ccc(-c2nc(N)nc(C)c2Oc2ccccc2Br)c(O)c1`, for which the viability in experiment [1] is 96%; in experiment [3], 96% (inactive); in experiment [4] it was 5.08% (active); in experiment [5] (setting [8]) it was 17.8%; in experiment [5] (setting [9]) it was 5.08%. For the same molecule, the Her2 level in experiment [2] was 74% (inactive). Further, the differential viability (reversal) in experiment [5] (H69AR cells + 2 uM doxorubicin) is -12.7% (inactive). The inhibition is -4.34% (inactive) in experiment [6] and 57.6% (active) in experiment [7].
On to `CCOC(=O)c1cnn(-c2sc(C(=O)OCC)c(C)c2C(=O)OCC)c1N`, for which the viability was 95% in experiment [1]; 95% (inactive) in experiment [3]; 15.8% (active) in experiment [4]; 41.6% in experiment [5] (setting [8]); 15.8% in experiment [5] (setting [9]). Moreover, the Her2 level in experiment [2] is 93.5% (inactive). In experiment [5] (H69AR cells + 2 uM doxorubicin), the differential viability (reversal) is -25.8% (inactive). For the same molecule, the inhibition is 0.27% (inactive) in experiment [6] and -4.6% (inactive) in experiment [7].
`CCOC(=O)N1CCC(NC(=O)c2ccc3nc(N4CCOCC4)sc3c2)CC1`: the viability in experiment [1] is 102%; in experiment [3], 102% (inactive); in experiment [4], 97.1% (inactive); in experiment [5] (setting [8]), 99.7%; in experiment [5] (setting [9]), 97.1%. Besides, the Her2 level in experiment [2] is 105% (inactive). The differential viability (reversal) in experiment [5] (H69AR cells + 2 uM doxorubicin) was -2.62% (inactive). For the same molecule, the figures for the inhibition in experiment [6] and in experiment [7] were -4.74% (inactive) and -0.32% (inactive), respectively.
With `COc1ccc(-c2cc3c(=O)n(CC(=O)NC4CCN(Cc5ccccc5)CC4)ncn3n2)cc1`, the viability in experiment [1] was 75%; in experiment [3], 75% (inactive); in experiment [4], 74.2% (inactive); in experiment [5] (setting [8]), 75%; in experiment [5] (setting [9]), 74.2%. Further, in experiment [2], the Her2 level was 103% (inactive). For the same molecule, the differential viability (reversal) in experiment [5] (H69AR cells + 2 uM doxorubicin) was -0.715% (inactive). For the same molecule, the inhibition in experiment [6] was -5.66% (inactive); in experiment [7], -0.83% (inactive).
Regarding `O=C(CN1CCC(c2nc3ccccc3s2)CC1)NCc1cccs1`, the viability is 110% in experiment [1]; 110% (inactive) in experiment [3]; 85.3% (inactive) in experiment [4]; 88.6% in experiment [5] (setting [8]); 85.3% in experiment [5] (setting [9]). In addition, in experiment [2], the Her2 level is 91% (inactive). For the same molecule, the differential viability (reversal) in experiment [5] (H69AR cells + 2 uM doxorubicin) is -3.33% (inactive). The inhibition in experiment [6] is -0.8% (inactive); in experiment [7], 6.72% (inactive).
Regarding `O=S(=O)(Nc1ccc2c(c1)OCO2)c1ccc(Br)s1`, the viability in experiment [1] was 92%; in experiment [3], 92% (inactive); in experiment [4], 96.8% (inactive); in experiment [5] (setting [8]), 96.3%; in experiment [5] (setting [9]), 96.8%. For the same molecule, the Her2 level in experiment [2] is 79% (inactive). Moreover, the differential viability (reversal) in experiment [5] (H69AR cells + 2 uM doxorubicin) was 0.44% (inactive). Besides, the inhibition in experiment [6] was -4.47% (inactive); in experiment [7] it was -10.7% (inactive).
For `COc1cc2nc(SCC(=O)NC3CC3)n(CCC3=CCCCC3)c(=O)c2cc1OC`, the viability in experiment [1] is 102%; in experiment [3], 102% (inactive); in experiment [4], 74.5% (inactive); in experiment [5] (setting [8]) it was 65.1%; in experiment [5] (setting [9]), 74.5%. Moreover, the Her2 level in experiment [2] was 107% (inactive). Moreover, the differential viability (reversal) in experiment [5] (H69AR cells + 2 uM doxorubicin) was 9.46% (inactive). The inhibition was -2.11% (inactive) in experiment [6] and -4.33% (inactive) in experiment [7].
As to `COc1ccccc1NC(=O)NCCCN1CCN(c2cccc(Cl)c2)CC1`, the viability is 77% in experiment [1]; 77% (inactive) in experiment [3]; 72.6% (inactive) in experiment [4]; 86.8% in experiment [5] (setting [8]); 72.6% in experiment [5] (setting [9]). Also, the Her2 level in experiment [2] is 70.5% (inactive). Moreover, the differential viability (reversal) in experiment [5] (H69AR cells + 2 uM doxorubicin) is -14.3% (inactive). Also, the figures for the inhibition in experiment [6] and in experiment [7] were 4.4% (inactive) and -7.7% (inactive), respectively.
As to `CN1CCc2nc(SCCOc3ccccc3)c(C#N)cc2C1`, the viability was 150% in experiment [1]; 150% (inactive) in experiment [3]; 84.8% (inactive) in experiment [4]; 98.5% in experiment [5] (setting [8]); 84.8% in experiment [5] (setting [9]). Also, the Her2 level in experiment [2] is 25% (active). The differential viability (reversal) in experiment [5] (H69AR cells + 2 uM doxorubicin) is -13.7% (inactive). For the same molecule, the inhibition in experiment [6] was -1.69% (inactive); in experiment [7], 0.67% (inactive).
On to `Cc1ccc(O)c(-c2cc3ccccc3[nH]2)c1`, for which the viability in experiment [1] was 105%; in experiment [3], 105% (inactive); in experiment [4], 70.2% (inactive); in experiment [5] (setting [8]) it was 59.2%; in experiment [5] (setting [9]), 70.2%. Further, the Her2 level in experiment [2] is 87% (inactive). The differential viability (reversal) in experiment [5] (H69AR cells + 2 uM doxorubicin) was 11.1% (inactive). For the same molecule, the inhibition in experiment [6] was -8.92% (inactive); in experiment [7], 0.33% (inactive).
Take `CCOC(=O)/C=C(\C)Sc1cc(=O)oc2ccccc12`: the viability was 94.5% in experiment [1]; 94.5% (inactive) in experiment [3]; 6.09% (active) in experiment [4]; 3.73% in experiment [5] (setting [8]); 6.09% in experiment [5] (setting [9]). In experiment [2], the Her2 level is 47.5% (active). The differential viability (reversal) in experiment [5] (H69AR cells + 2 uM doxorubicin) was 2.37% (inactive). Besides, the inhibition is -0.92% (inactive) in experiment [6] and 1.45% (inactive) in experiment [7].

Broadly, the viability is a read-out of living cells in per cent, often relative to untreated cells. A word on the inhibition: it is the drop in the measured response relative to a control, in per cent.
